Results: article PMC4336329 (PLoS ONE, 2015)
The campaign covered roughly 310,000 compounds. About 14,000 (4.5%) showed an effect of 50% or more. Effects have a minus sign here. Many of the other results were omitted from the sample, so strong results are more common in it than they were.

Target: human ether-à-go-go-related gene (hERG) potassium channel (human, UniProt Q12809)
Test: primary screen, population patch clamp on CHO cells stably expressing hERG; higher = less effect of the substance
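Further: peak tail current of the secondary pulse compared with the same well before compound.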

Sequence of human ether-à-go-go-related gene (hERG) potassium channel (Q12809 whole entry, looked up): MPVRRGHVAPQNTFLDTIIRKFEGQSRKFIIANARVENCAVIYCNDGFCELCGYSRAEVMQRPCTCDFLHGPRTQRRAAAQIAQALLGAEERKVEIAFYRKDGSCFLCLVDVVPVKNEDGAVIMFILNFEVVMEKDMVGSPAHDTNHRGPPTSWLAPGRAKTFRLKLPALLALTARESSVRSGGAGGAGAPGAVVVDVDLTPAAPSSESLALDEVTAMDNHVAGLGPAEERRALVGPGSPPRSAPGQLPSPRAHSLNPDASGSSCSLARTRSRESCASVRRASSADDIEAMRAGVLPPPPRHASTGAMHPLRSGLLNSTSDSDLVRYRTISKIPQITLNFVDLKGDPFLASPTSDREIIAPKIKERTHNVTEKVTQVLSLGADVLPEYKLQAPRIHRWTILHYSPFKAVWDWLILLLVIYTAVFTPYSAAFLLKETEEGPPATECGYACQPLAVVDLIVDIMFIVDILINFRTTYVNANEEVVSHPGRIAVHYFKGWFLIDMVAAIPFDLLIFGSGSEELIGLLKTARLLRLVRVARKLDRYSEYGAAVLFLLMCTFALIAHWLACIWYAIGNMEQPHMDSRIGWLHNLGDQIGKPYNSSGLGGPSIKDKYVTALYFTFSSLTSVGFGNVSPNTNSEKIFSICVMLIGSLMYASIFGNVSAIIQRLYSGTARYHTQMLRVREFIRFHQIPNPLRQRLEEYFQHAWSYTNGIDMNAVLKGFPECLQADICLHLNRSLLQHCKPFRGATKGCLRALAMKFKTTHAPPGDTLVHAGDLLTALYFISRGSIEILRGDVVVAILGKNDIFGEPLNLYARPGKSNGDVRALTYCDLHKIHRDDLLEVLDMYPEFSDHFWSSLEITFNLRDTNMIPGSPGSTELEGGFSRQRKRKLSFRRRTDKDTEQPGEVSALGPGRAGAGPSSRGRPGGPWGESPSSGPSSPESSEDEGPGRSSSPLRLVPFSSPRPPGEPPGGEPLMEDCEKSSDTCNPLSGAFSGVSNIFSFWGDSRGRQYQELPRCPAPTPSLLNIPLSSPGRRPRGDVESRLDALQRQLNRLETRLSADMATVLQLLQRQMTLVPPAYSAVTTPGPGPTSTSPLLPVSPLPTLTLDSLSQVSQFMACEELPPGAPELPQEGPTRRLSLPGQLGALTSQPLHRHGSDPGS

Row | Structure (SMILES) | hERG current change (%, negative = inhibition) at 10uM
1 | COc1ccc(CNC2CC(=O)N(C)C2=O)cc1 (stereo not shown) | 13.6%
2 | O=C(c1ccc(Cl)cc1)c1cnc(Nc2ccccc2Cl)s1 | -1.11%
3 | Cc1ccc(-n2c(-c3ccccc3)c[n+]3c2CCC3)cc1.[Br-] | -50.7%
4 | O=C(OC(C(=O)c1c[nH]c2ccccc12)c1ccccc1)c1cnccn1 (stereo not shown) | 1.77%
5 | S=C(Nc1ccc2nc(-c3ccccn3)c(-c3ccccn3)nc2c1)N1CCOCC1 | -69.6%
6 | CCOC(=O)C1=C(N)OC2=C(C(=O)CCC2)C1c1cccs1 (stereo not shown) | 1.13%
7 | N#Cc1c2c(c(Nc3ccccc3)n3c1nc1ccccc13)CCC2 | 19.5%
8 | N#Cc1ccc(CSc2nnc(-c3ccccn3)n2-c2ccccc2)cc1 | -42.1%
9 | CN(C)CCn1c2c(c(SCC(=O)Nc3ccc4c(c3)OCCO4)nc1=O)CCC2 | -16.1%
10 | Cc1ccc2c(c1)-c1ncc(C(=O)c3cc(Br)ccc3O)cc1CO2 | 15.7%
11 | Clc1cccc(CN2CCC(Cc3ccccc3)CC2)c1 | -27.9%
12 | CCCC(=O)c1ccc(N2CCN(C(=O)c3ccccc3)CC2)c(F)c1 | -66.7%
13 | CC(=O)[O-].[K+].c1ccc2c(c1)OCCOCCOc1ccccc1OCCOCCO2 | -74.7%
14 | Cc1ccc(S(=O)(=O)Nc2cccc(C(=O)NCC3(N4CCCCC4)CCCCC3)c2)cc1F | -82.6%
15 | COc1ccc(-c2csc3ncnc(N4CCN(CCO)CC4)c23)cc1 | -1.12%
16 | Br.COc1ccc(OCC(=O)NN2Cc3ccccc3C2=N)cc1 | -18.1%
17 | N#Cc1nc(COc2cccc(Cl)c2)oc1N1CCN(c2ccccc2)CC1 | -4.18%
18 | CCCCCCCCCCOC(=O)Cn1c(COc2ccccc2)[n+](C)c2ccccc21.[Cl-] | -76.1%
19 | CCN(CC)S(=O)(=O)c1ccc(S(=O)(=O)N2CCN(C(=O)c3ccco3)CC2)cc1 | 4.56%
20 | COc1ccc(C(CNCC(O)COc2c(C)ccc(C)c2C)N(C)C)cc1 (stereo not shown) | -44.1%
21 | CC(C)CN1CCC(=O)N(CCOc2ccccc2)CC1 | 13.1%
22 | N#Cc1ccccc1OCC(=O)OCCCOC(=O)COc1ccccc1C#N | 10.1%
23 | CCc1cc(C(=O)N(C)CC(=O)Nc2c(Cl)cccc2Cl)sc1C | -2.89%
24 | O=C(c1ccco1)N1CCN(C(=O)c2cnn(-c3ccc(Cl)cc3)c2C2CCNCC2)CC1 | 15%
25 | CCOC(=O)CC(=O)CSc1ccc2nnc(-c3cccc(F)c3)n2n1 | -72.2%
26 | O=C(NN1C(=O)CSC1=S)C(=O)NN1C(=O)CSC1=S | 25.3%
27 | CCC(C)N(C(=O)CN1C(=O)NC2(CCc3ccccc32)C1=O)C1CCS(=O)(=O)C1 (stereo not shown) | -3.41%
28 | CCCCC1=CC2=CC(=O)C(C)(OC(=O)CC)C(=O)C2=CN1CCc1c[nH]c2ccccc12 (stereo not shown) | -3.97%

Row | Structure (SMILES) | hERG current change (%, negative = inhibition) at 10uM
29 | CN(CC1CCCN(CCc2ccc(Cl)cc2)C1)C(=O)c1ccco1 (stereo not shown) | -25.5%
30 | Cc1sc(NC(=O)/C=C/c2ccc3c(c2)OCO3)nc1-c1ccccc1 | 8.5%
31 | O=C(CCN1C(=O)/C(=C/C=C/c2ccccc2)SC1=S)Nc1nc2ccccc2s1 | 18.3%
32 | CCCNC(=O)OC[C@H]1O[C@H](CCO/N=C/C[C@@H]2C=C[C@H](OC(C)=O)[C@@H](COC(C)=O)O2)C=C[C@@H]1Oc1ccc(OC)cc1 | -59.7%
33 | Cc1c(C(=O)N2CCCCC2)c(S(=O)(=O)N(C)Cc2ccccc2)c(C)n1C | 2.66%
34 | Cc1oc(-c2ccccc2F)nc1CN1CCC(C(=O)NC2CCCc3ccccc32)CC1 (stereo not shown) | -63.9%
35 | COC(=O)C1C(O)=C(C(C)=N)C(=O)CC1(C)C (stereo not shown) | 22.9%
36 | Cn1c(=O)c2c(ncn2CC(=O)OCC(=O)Nc2ccccc2Cl)n(C)c1=O | 4.46%
37 | Cc1ccccc1NC(=O)c1ccccc1NC(=O)c1ccccc1F | 11.3%
38 | CCc1nn(CC(=O)N2CCN(c3cc(C)ccc3C)CC2)c(=O)c2cc3occc3n12 | 13%
39 | COc1ccc(N2C(=O)CC(NC3CCCCNC3=O)C2=O)cc1 (stereo not shown) | 8.59%
40 | CC1CCN(Cc2c(C(=O)N/N=C/c3cc(Br)ccc3O)nnn2-c2nonc2N)CC1 | 19.9%
41 | COc1cccc(CC2(CO)CCCN(C/C=C/c3ccccc3OC)C2)c1 (stereo not shown) | -73.2%
42 | O=C(NNC(=O)c1cccnc1)NC12CC3CC(CC(C3)C1)C2 | -2.41%
43 | CC(OC(=O)CN1C(=O)NC2(CCCC2)C1=O)C(=O)Nc1cccc(Cl)c1 (stereo not shown) | -15.3%
44 | O=c1c2cc(NC(=S)NC3CC3)ccc2nc2n1CCCCC2 | 0.786%
45 | CC(=O)N1CCN(C(=O)c2ccc(Oc3ccccc3)cc2)CC1 | 19.1%
46 | Cc1ccccc1OCC(O)Cn1c(NCc2ccco2)nc2c1c(=O)[nH]c(=O)n2C (stereo not shown) | 4.8%
47 | O=C(CCN1CCCC1)Nc1cccc(Br)c1 | -20.6%
48 | CCOC(=O)c1cnc2ccc(OCC)cc2c1N(C)Cc1ccccc1 | -11.9%
49 | O=C(Nc1ccnn1C1CCN(C/C=C/c2ccccc2)CC1)c1ccccc1Cl | -83.8%
50 | CCOc1ccc(-n2ccc(=O)c(C(=O)Nc3ccc(S(=O)(=O)Nc4ncccn4)cc3)n2)cc1 | 7.22%
51 | O=C(Nc1cc(Sc2ccccn2)cc([N+](=O)[O-])c1)c1ccc([N+](=O)[O-])cc1 | -6.06%
52 | CC(=O)OC1COC(n2ccc3cc([N+](=O)[O-])ccc32)C(OC(C)=O)C1OC(C)=O (stereo not shown) | -12.2%
53 | CC#CC(=O)NC1CCCN(C2Cc3ccccc3C2)C1 (stereo not shown) | -18.7%
54 | COc1cccc(-c2nnc(SCC3CNC(=O)O3)n2-c2ccc(Cl)cc2)c1 (stereo not shown) | 8.33%
55 | Cc1ccc(Cl)cc1NC(=O)CNCC(c1ccccc1)N(C)C.O=C(O)C(=O)O (stereo not shown) | -30.3%
